About 83,000 compounds went through this panel and 20% of them were active in at least one assay; those are over-represented in the sample as a whole.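 Treatment: one concentration, 48 hours, 96-well format. Scoring: percent growth, with anything below 10 considered active.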 Values without a mark were called inactive. The source made the active and inactive calls.

Among the test systems are SK-MEL-2 melanoma; EKVX NSCLC; SN12C renal; TK-10 renal; ACHN renal; CAKI-1 renal; A498 renal; CCRF-CEM leukemia; MOLT-4 leukemia; UO-31 renal.
What all share (test): NCI-60 one-dose screen, 48 h (100 = growth as untreated, 0 = no growth, -100 = all killed)
What all share (details): 10 µM unless noted

On to `Cn1cc(-c2nc(-c3c[nH]c4ncccc34)cs2)c2cc(Cl)ccc21`, for which the growth is 60.4% in the assay with SK-MEL-2 melanoma; 41.8% with EKVX NSCLC; 54% in the assay with SN12C renal; 43.1% in the assay on TK-10 renal; 30% with ACHN renal; 36.5% in the assay on CAKI-1 renal. Also, the growth in the assay with A498 renal was 74.7%; in the assay on CCRF-CEM leukemia, 33.8%; in the assay on MOLT-4 leukemia, 37.9%.

Take `Cc1cc(C=O)c(C)c2c1[nH]c1ccccc12`: the growth in the assay with SK-MEL-2 melanoma is 75.6%; in the assay on SN12C renal it was 95.8%; in the assay on UO-31 renal, 74.3%; in the assay with TK-10 renal, 78%; in the assay on ACHN renal it was 88.4%; in the assay on A498 renal it was -84.1% (active). In addition, the growth in the assay on CCRF-CEM leukemia was 83.5%; with MOLT-4 leukemia it was 86.1%.

Regarding `COc1ccc(/C=C2\N=C(c3ccccc3)N(c3cc(OC)c(OC)cc3C(=O)N3N=C(C)CC3=O)C2=O)cc1`, the growth with SK-MEL-2 melanoma was 91.1%; in the assay on SN12C renal, 93.7%; in the assay with UO-31 renal it was 68.9%; in the assay on TK-10 renal it was 113%; in the assay on ACHN renal it was 93.2%; with CAKI-1 renal, 92.3%. Also, the figures for the growth with A498 renal and with MOLT-4 leukemia were 50.8% and 57.9%, respectively.

As to `COc1cc(-c2cc(-c3nc4cc(Cl)c(Cl)cc4[nH]3)[nH]n2)cc(OC)c1OC`, the growth in the assay on SK-MEL-2 melanoma was 86.5%; in the assay on SN12C renal, 69.7%; in the assay with UO-31 renal, 43.2%; in the assay with TK-10 renal it was 107%; with ACHN renal, 46.8%; with CAKI-1 renal it was 84.6%. In the assay on A498 renal, the growth is 67.4%.

`COc1ccc(-c2cc(/C=C/C(=O)c3ccc(N)cc3)[nH]n2)cc1`: the growth in the assay on SK-MEL-2 melanoma is 22.4%; in the assay on SN12C renal, 18.4%; in the assay with UO-31 renal it was 39.6%; in the assay with TK-10 renal, 41.8%; in the assay with ACHN renal, 26.9%; in the assay on CAKI-1 renal, 38.7%. For the same molecule, the growth in the assay on A498 renal was -16.8% (active).

With `COc1ccc(-c2nc3ccccn3c2-c2nc3ccc(Cl)cc3[nH]2)cc1`, the growth in the assay with SK-MEL-2 melanoma was 97.5%; in the assay with SN12C renal it was 97.3%; in the assay with UO-31 renal, 97.6%; in the assay on TK-10 renal, 103%; with ACHN renal, 86.3%; with CAKI-1 renal it was 93.2%. For the same molecule, the growth with A498 renal is 91.9%.

For `O=c1c2sc3ncc(Br)cc3c2ncn1-c1cccc(Cl)c1`, the growth with SK-MEL-2 melanoma is 96.3%; in the assay with SN12C renal, 64.5%; in the assay on UO-31 renal it was 52.1%; in the assay with TK-10 renal it was 73.6%; in the assay on ACHN renal it was 28%; in the assay on CAKI-1 renal, 98.8%. The growth in the assay on A498 renal is 71.7%.

Consider `Nc1nc(N)c2nc3c(nc2n1)CCCCCCCCCC3`, for which the growth with SK-MEL-2 melanoma is 77.5%; with SN12C renal, 43.2%; in the assay with UO-31 renal, 48.7%; with TK-10 renal, 80.3%; in the assay on ACHN renal, 39.4%; with A498 renal it was 93.6%. For the same molecule, the growth in the assay with CCRF-CEM leukemia is 3.44% (active); in the assay with MOLT-4 leukemia, 45.3%.

For `CCCCCCCN(CCCCCCC)C(=N)c1ccnc2ccccc12`, the growth is -46.5% (active) in the assay on SK-MEL-2 melanoma; -15.6% (active) in the assay with EKVX NSCLC; -42% (active) in the assay with SN12C renal; -81.9% (active) in the assay on ACHN renal; 3.85% (active) in the assay on CAKI-1 renal; -17.2% (active) in the assay on A498 renal. Moreover, the growth with MOLT-4 leukemia is -16.5% (active).

Turning to `CC(C)(C)c1cc(-n2c(-c3ccc(Cl)cc3)nc3cc(C(=O)Nc4ccc(Cl)cc4)ccc32)n[nH]1`, the growth was 75.8% in the assay with SK-MEL-2 melanoma; 66.9% in the assay on SN12C renal; 28.5% with UO-31 renal; 50.8% with TK-10 renal; 38.4% in the assay with ACHN renal; 32% with CAKI-1 renal. In addition, the growth was 48% with A498 renal, 62.5% in the assay on CCRF-CEM leukemia and 45.7% in the assay with MOLT-4 leukemia.

As for `COc1ccc2nc(-c3cc(-c4cc(OC)c(OC)c(OC)c4)n[nH]3)[nH]c2c1`, the growth with SK-MEL-2 melanoma was -29.9% (active); with SN12C renal, 21%; in the assay with UO-31 renal, -1.85% (active); with TK-10 renal, 31.7%; with ACHN renal, 21.5%; in the assay on CAKI-1 renal, 26.8%. Also, the growth in the assay with A498 renal was 15.5%.

For `Cc1nn(-c2ccc(Br)cc2)c2nc3[nH]c(=O)[nH]c(=O)c3nc12`, the growth was 111% in the assay with SK-MEL-2 melanoma; 109% in the assay on SN12C renal; 94.2% in the assay on UO-31 renal; 144% in the assay on TK-10 renal; 106% in the assay with ACHN renal; 92.2% in the assay with CAKI-1 renal. Further, the growth in the assay with A498 renal is 84.3%; in the assay with CCRF-CEM leukemia, 118%; in the assay on MOLT-4 leukemia, 116%.

In the case of `Cc1nn2c(-c3nc4cc(Cl)c(Cl)cc4[nH]3)c(-c3ccc(F)cc3)nc2s1`, the growth with SK-MEL-2 melanoma is 57.9%; in the assay with SN12C renal it was 34%; with UO-31 renal, -67.1% (active); in the assay on TK-10 renal, -33.1% (active); in the assay with ACHN renal, 9.13% (active); with CAKI-1 renal it was 13%. The growth in the assay on A498 renal is 29.8%; in the assay on MOLT-4 leukemia it was 76.3%.

`COc1ccc(NC(=O)c2ccc3c(c2)nc(-c2cc4ccccc4[nH]c2=O)n3-c2cc(C(C)(C)C)[nH]n2)cc1`: the growth with SK-MEL-2 melanoma is 99.7%; in the assay on SN12C renal it was 93.2%; with UO-31 renal, 86.3%; with TK-10 renal, 107%; in the assay on ACHN renal, 97.1%; with CAKI-1 renal it was 97.2%. The figures for the growth in the assay with A498 renal and with MOLT-4 leukemia were 85.8% and 63.1%, respectively.

Regarding `COc1ccc(-c2nc3ncccn3c2-c2nc3ccc(Br)cc3[nH]2)cc1`, the growth in the assay on SK-MEL-2 melanoma is 83.5%; with SN12C renal, 89%; with UO-31 renal, 84.4%; in the assay on TK-10 renal it was 101%; with ACHN renal, 88.6%; in the assay on CAKI-1 renal, 93.7%. The growth in the assay on A498 renal is 75.5%.

As to `O=c1c(CNc2ccc(S(=O)(=O)Nc3nccs3)cc2)coc2ccccc12`, the growth with SK-MEL-2 melanoma is 98.1%; with SN12C renal, 99.1%; with UO-31 renal, 82.2%; in the assay with TK-10 renal it was 103%; in the assay with ACHN renal, 94.2%; with CAKI-1 renal it was 98.5%. In addition, the growth in the assay on A498 renal is 112%.
